# Data: PubChem BioAssay (NCATS)
# Results filed as inconclusive are left out. Where a call stands in place of a potency, no number is given. Activity calls are given as the source filed them. Calls follow the shape of the dose curve; as a rule, active = well fitted inhibition curve with a large enough effect; inconclusive = small, poorly fitted or top-dose-only effect; inactive = flat fitted curve, though single readings scatter.
# Target: Calcium and integrin-binding protein 1 (Homo sapiens) (UniProt Q99828)
# Sequence (Q99828 whole entry, looked up): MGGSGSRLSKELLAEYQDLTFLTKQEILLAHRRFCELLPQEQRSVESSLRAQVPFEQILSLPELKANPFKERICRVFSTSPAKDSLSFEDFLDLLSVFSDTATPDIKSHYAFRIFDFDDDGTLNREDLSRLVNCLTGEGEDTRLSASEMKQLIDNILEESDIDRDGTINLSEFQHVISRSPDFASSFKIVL
# Assay: Primary qHTS for Identification of Calcium Integrin Binding Protein 1 (CIB1) Competitor (AID 1508620);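 also: GST tagged CIB1 binding a fluorescein labelled alphaIIb integrin peptide tracer; top concentration of the series differs between compounds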
# Conditions: CIB1-GST / FITC-alphaIIb peptide fluorescence polarization; series mostly up to 114 µM
# How it was run: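 CIB1-GST (1 uM final) and compound incubated 15 min at room temperature before adding FITC-alphaIIb peptide tracer (100 nM final). Competition for binding read by fluorescence polarization (ex 480, em 540) after another 15 min at room temperature.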
row,Structure (SMILES),Potency
1,Cc1ccc(-c2cnn(CC(=O)N(C)C(C)c3ccco3)c(=O)c2)cc1 (stereo not drawn),inactive
2,Cc1ccnc(NC(=S)N[C@@H]2CCN(c3cccc(C(F)(F)F)c3)C2)c1,inactive
3,Cc1sc(C)c2c1C(=O)NS2(=O)=O,inactive
4,O=C1c2ccccc2NC(c2ccc(-c3ccc(Br)cc3)o2)N1O (stereo not drawn),inactive
5,Cc1cc(C)nc(NC(=S)N2CCN(c3cc(Cl)c(Cl)cc3Cl)CC2)c1,inactive
6,CC(=O)Nc1ccc(OCc2cccc(-c3nc4ccccc4c(=O)n3Cc3ccco3)c2)cc1,inactive
7,COc1ccc(CN(Cc2ccccc2)C(=O)c2ccccc2N)cc1COc1ccc(NC(C)=O)cc1,inactive
8,Cc1cc2c(s1)c1cnn(Cc3ccc(-c4ccccc4)cc3)c(=O)c1n2C,inactive
9,CC(C)(C)OC(=O)NCc1nnc(-c2cc3ccccc3[nH]2)o1,inactive
10,CCn1cnc2c(NCc3cccnc3)nc(C#N)nc21,inactive
11,O=C(OCC#CCSc1nnc(-c2cccc3ccccc23)o1)c1cnc[nH]1,inactive
12,O=C(OCC#CCSc1nnc(-c2cccc3ccccc23)o1)c1cc2ccccc2o1,inactive
13,COC(=O)c1cccc(-c2noc(-c3ccccc3F)n2)c1,inactive
14,Cn1nnnc1Sc1ncnc2scc(-c3ccc(N)cc3)c12,inactive
15,COc1ccc(C=O)cc1COc1ccc(NC(C)=O)cc1,inactive
16,O=C(CCCCSc1nnc(-c2cccc3ccccc23)o1)Oc1ccc(F)cc1,inactive
17,N=c1c2c(ccn1-c1ccccc1)Oc1ccc3ccccc3c1C2c1ccccc1 (stereo not drawn),inactive
18,Cc1csc(CNc2ncnc3ccc(-c4ccc(C(=O)O)o4)cc23)n1,inactive
